According to PubChem BioAssay (Tox21):
Inconclusive results are not listed. A call without a number means that no potency is given here. The source made the active and inactive calls. The call rests on the fitted dose curve; in most records, active means well fitted activation curve with a large enough effect in the repeat runs; inconclusive means weak or mixed curves; inactive means flat fitted curve, though single readings scatter.

Test: A CellTox Green Cytotoxicity Assay to monitor cytotoxicity in HEK293 cells - 16 hour (AID 1224888); further: nearly all actives have a fitted effect of over 35% in size
Details: CellTox Green fluorescence; series mostly up to 76.8 µM
Text: National Center for Advancing Translational Sciences [NCATS]
NIH Chemical Genomics Center [NCGC]
U.S. Environmental Protection Agency [EPA]
National Institutes of Environmental Health Sciences [NIEHS]
National Toxicology Program [NTP]
Cell-based models are critical for drug discovery. Determining the natural cytotoxic effects resulting from test compounds is an essential research activity. A CellTox Green Cytotoxicity Assay to monitor cytotoxicity in real time of continues cell culture during 40 hours of the compound treatment was used to screen Tox21 10K library compounds in Hek293 cells. CellTox Green Cytotoxicity Assay is a nonlytic, homogeneous, biofluorescent method to measure cytotoxicity in cell culture after experimental manipulation. The assay system uses a proprietary asymmetric cyanine dye that is excluded from viable cells but preferentially stains the dead cell's DNA. […] Viable cells produce no appreciable increases in fluorescence. Therefore, the fluorescence signal produced by the binding interaction with dead cell DNA is proportional to cytotoxicity.
The mixture of Hek293 cell suspension and reagents were dispensed at 600cells/6 ul/well in 1536-well tissue culture treated black solid bottom plates using a Multidrop dispenser. After the assay plates were incubated at a 37 C/5% CO2 incubator for 5 hours, 23 nL of compounds dissolved in DMSO, positive and negative controls was transferred to the assay plate by a pintool work station. The plates were incubated at 37 C for 40 hours. The fluorescence intensity were measured at 0h, 8h, 16h, 24h, 32h and 40h time points using ViewLux plate reader during compound treatment.

| Structure (SMILES) | Potency | activity change |
| --- | --- | --- |
| CCOc1ccc(O)cc1 | inactive |  |
| C[C@H]1C[C@H]2[C@@H]3CCC4=CC(=O)C=C[C@]4(C)[C@@]3(Cl)[C@@H](O)C[C@]2(C)[C@@]1(O)C(=O)CO | inactive |  |
| c1ccc(-c2ccccn2)nc1 | inactive |  |
| O=[N+]([O-])c1ccc(NCCO)c(OCCO)c1 | inactive |  |
| COc1cc2nc(Cl)nc(N)c2cc1OC | inactive |  |
| CN1CCN(C(c2ccccc2)c2ccccc2)CC1 | inactive |  |
| CCOc1ccc(N)c([N+](=O)[O-])c1 | inactive |  |
| CC(=O)[O][Al][O]C(C)=O | inactive |  |
| CCOc1ccc(N=Nc2ccc(/C=C/c3ccc(N=Nc4ccc(OCC)cc4)cc3S(=O)(=O)O)c(S(=O)(=O)O)c2)cc1 | inactive |  |
| O=C(O)C1(C(=O)O)CCC1.[NH2-].[NH2-].[Pt+2] | inactive |  |
| CCN(CC)CCOC(=O)C(c1ccccc1)C1CCCCC1 (stereo not given) | inactive |  |
| CCCCCCCCCCO[C@@H]1O[C@H](CO)[C@@H](O)[C@H](O)[C@H]1O | inactive |  |
| O=C(O)CNCC(=O)O |  | 2.15% [at 6.97 µM, active compounds read high] (inactive) |
| CC(C)(COC(=O)c1ccccc1)COC(=O)c1ccccc1 | inactive |  |
| O=C(Nc1ccccc1)c1ccccc1O | inactive |  |
| CC1CCC(=O)C1=O (stereo not given) | inactive |  |
| C=C(C)C(=O)OCCO | inactive |  |
| CC1=CC=C(C(C)C)CC1 | inactive |  |
| O=C1OC(=O)C2C3C=CC(C3)C12 (stereo not given) | inactive |  |
| CCCCCCOC(=O)NC(=N)c1ccc(NCc2nc3cc(C(=O)N(CCC(=O)OCC)c4ccccn4)ccc3n2C)cc1 | inactive |  |

| Structure (SMILES) | Potency | activity change |
| --- | --- | --- |
| CCO[Si](CCCCl)(OCC)OCC | inactive |  |
| Cc1ccccc1S(=O)(=O)O | inactive |  |
| CCCCCCCC#N | inactive |  |
| O=P(O)(OCc1ccccc1)OCc1ccccc1 | inactive |  |
| Nc1cccc([N+](=O)[O-])c1 | inactive |  |
| Cc1ccc(N=Nc2c(O)c(C(=O)O)cc3ccccc23)c(S(=O)(=O)O)c1 | inactive |  |
| NC(N)=NCCC[C@H](N)C(=O)O |  | -19.2% [at 6.97 µM, active compounds read high] (inactive) |
| CC(C)C[C@H]1C(=O)N2CCC[C@H]2[C@]2(O)O[C@](NC(=O)[C@@H]3C=C4c5cccc6[nH]c(Br)c(c56)C[C@H]4N(C)C3)(C(C)C)C(=O)N12 | inactive |  |
| CCc1c(C(=O)NN2CCCCC2)nn(-c2ccc(Cl)cc2Cl)c1-c1ccc(Br)cc1 | inactive |  |
| CCC(C)(C)CC | inactive |  |
| COC(C)OC | inactive |  |
| CC(C)(O)c1ccc(CNC(=O)c2cccnc2Oc2ccc(F)cc2)cc1 | inactive |  |
| COc1ccc(C)cc1[N+](=O)[O-] | inactive |  |
| CC[N+]1(CC)CCC(=C(c2ccccc2)c2ccccc2)C1C (stereo not given) | inactive |  |
| Nc1ccccc1S(=O)(=O)c1ccccc1 | inactive |  |
| CC(C)Cc1ccc(C(C)C(=O)OCc2ccccn2)cc1 (stereo not given) | inactive |  |
| NCc1ccccc1Sc1ccccc1CO | inactive |  |
| CC(=O)c1cccc([N+](=O)[O-])c1 | inactive |  |
| C[Si](C)(CCCN)O[Si](C)(C)CCCN | inactive |  |
| CC(C)(CO)[N+](=O)[O-] | inactive |  |
